This note sets out measurements from ChEMBL document CHEMBL3988442, “University of Dundee, Small-Polar-MMV Screening Library” (2021).

For some of these results: Measured potencies and affinities stand elsewhere.

Design in all cases: scale not given: direction of the effect not stated beside the values
Test [1] has as its target Protein translocase subunit SecA (Escherichia coli (strain K12)) (UniProt P10408). The test can be described thus: Assay to Identify E. coli SecA ATPase Inhibitors. As to conditions: 30 µM. It counts as functional.
Test [2] concerns the target T1, Ubiquitin-activating enzyme e1, putative (Leishmania donovani (strain BPK282A1)) (UniProt E9BSI1).
T1 sequence (whole entry): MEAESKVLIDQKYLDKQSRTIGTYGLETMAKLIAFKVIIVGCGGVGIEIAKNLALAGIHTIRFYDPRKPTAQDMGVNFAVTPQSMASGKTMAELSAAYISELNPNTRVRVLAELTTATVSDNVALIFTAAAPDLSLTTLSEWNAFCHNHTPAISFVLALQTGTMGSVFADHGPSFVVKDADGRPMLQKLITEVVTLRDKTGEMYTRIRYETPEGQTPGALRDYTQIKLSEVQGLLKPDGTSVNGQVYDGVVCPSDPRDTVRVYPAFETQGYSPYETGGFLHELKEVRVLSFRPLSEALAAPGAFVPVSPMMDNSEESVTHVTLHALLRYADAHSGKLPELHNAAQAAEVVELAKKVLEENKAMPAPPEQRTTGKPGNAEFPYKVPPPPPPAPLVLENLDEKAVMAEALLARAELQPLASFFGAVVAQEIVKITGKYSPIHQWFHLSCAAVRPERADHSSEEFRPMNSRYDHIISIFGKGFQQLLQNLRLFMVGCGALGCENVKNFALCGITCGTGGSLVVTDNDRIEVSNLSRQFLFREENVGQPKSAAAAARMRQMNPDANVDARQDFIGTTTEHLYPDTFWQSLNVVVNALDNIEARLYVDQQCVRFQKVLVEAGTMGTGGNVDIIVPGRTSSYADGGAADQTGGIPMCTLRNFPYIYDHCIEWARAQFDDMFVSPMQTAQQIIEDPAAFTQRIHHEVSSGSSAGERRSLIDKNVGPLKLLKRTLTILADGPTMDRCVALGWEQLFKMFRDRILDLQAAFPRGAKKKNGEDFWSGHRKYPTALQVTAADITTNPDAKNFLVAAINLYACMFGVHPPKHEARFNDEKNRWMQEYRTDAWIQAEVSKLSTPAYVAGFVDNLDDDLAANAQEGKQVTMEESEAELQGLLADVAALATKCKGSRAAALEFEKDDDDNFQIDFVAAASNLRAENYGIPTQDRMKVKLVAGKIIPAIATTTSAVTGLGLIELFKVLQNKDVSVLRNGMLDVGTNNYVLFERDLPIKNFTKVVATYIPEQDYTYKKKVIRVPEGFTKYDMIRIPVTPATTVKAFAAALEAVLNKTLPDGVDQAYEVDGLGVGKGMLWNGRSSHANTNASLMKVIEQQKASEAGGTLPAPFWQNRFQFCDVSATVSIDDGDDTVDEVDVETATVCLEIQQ
The test is described as follows: Leishmania donovani Ubiquitin Activating Enzyme (LdE1). The settings on record: 30 µM. It counts as functional.

Test [3] deals with AMP-activated protein kinase, AMPK (Homo sapiens) (UniProt P54646+O43741+P54619+Q9UGJ0+Q9Y478+Q13131+Q9UGI9). The test is described as follows: AMP-dependent Kinase enzyme assay. An in vitro enzyme assay that detects ADP turnover that is directly proportional to AMPK activity. This uses naive AMPK that is activated during the assay with MK-8722. As to conditions: 30 µM. It is filed as functional.

For test [4], the target named is Sialic acid-binding Ig-like lectin 9 (Homo sapiens) (UniProt Q9Y336). The test can be described thus: Hs-Siglec9 ALPHAscreen SOP 20170721. As to conditions: 10 µM.
The test system of the next test is Trypanosoma cruzi. The test can be described thus: Trypanosoma cruzi phosphomannomutase and mannose-1-phosphate guanylyltransferase assay. It is filed as functional. The settings on record: 10 µM.
Test [5] concerns the target T2, Arginase-2, mitochondrial (Homo sapiens) (UniProt P78540).
T2 sequence (whole entry): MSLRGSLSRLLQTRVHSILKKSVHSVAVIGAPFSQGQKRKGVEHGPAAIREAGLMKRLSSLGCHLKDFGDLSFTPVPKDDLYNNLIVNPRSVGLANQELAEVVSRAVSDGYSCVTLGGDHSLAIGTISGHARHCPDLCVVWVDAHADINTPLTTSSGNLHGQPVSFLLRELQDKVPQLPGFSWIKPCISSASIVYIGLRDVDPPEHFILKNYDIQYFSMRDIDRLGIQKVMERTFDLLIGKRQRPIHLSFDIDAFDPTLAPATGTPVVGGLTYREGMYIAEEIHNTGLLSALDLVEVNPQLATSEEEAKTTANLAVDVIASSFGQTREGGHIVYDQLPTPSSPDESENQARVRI
The test is described as follows: in vitro enzyme assay to detect the production of urea directly proportional to the activity of Arginase II. Also: in the data most compounds retested in dose-response had high values. It is filed as functional. The settings on record: 33.3 µM.

Test [6] concerns the target T3, Proteasome subunit beta (Trypanosoma cruzi) (UniProt O96673).
T3 sequence (whole entry): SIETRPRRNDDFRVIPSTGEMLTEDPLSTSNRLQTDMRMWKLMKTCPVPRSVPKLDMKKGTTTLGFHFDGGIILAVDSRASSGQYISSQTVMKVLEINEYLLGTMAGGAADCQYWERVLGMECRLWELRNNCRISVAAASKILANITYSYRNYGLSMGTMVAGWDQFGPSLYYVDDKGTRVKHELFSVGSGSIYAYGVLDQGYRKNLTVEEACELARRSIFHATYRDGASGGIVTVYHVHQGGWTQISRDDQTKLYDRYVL
The test is described as follows: Trypanosoma cruzi proteasome chymotrypsin-like activity (TcProtChymo) assay. Also: in the data most compounds retested in dose-response had high values. It counts as functional. As to conditions: 9.37 µM.

The species named for the next test is Homo sapiens. The test is described as follows: To identify inhibition of the IFN signalling (Jak-Stat) pathway via expression of an eGFP reporter gene under the control of an IFN-stimulated response element (ISRE) containing MxA promoter. It is filed as functional. As to conditions: 30 µM. A general note: A reporter such as luciferase makes a cellular process visible.

Test [7] deals with T4, Tyrosyl-tRNA synthetase, putative (Trypanosoma cruzi (strain CL Brener)) (UniProt Q4DSP6).
T4 sequence (whole entry): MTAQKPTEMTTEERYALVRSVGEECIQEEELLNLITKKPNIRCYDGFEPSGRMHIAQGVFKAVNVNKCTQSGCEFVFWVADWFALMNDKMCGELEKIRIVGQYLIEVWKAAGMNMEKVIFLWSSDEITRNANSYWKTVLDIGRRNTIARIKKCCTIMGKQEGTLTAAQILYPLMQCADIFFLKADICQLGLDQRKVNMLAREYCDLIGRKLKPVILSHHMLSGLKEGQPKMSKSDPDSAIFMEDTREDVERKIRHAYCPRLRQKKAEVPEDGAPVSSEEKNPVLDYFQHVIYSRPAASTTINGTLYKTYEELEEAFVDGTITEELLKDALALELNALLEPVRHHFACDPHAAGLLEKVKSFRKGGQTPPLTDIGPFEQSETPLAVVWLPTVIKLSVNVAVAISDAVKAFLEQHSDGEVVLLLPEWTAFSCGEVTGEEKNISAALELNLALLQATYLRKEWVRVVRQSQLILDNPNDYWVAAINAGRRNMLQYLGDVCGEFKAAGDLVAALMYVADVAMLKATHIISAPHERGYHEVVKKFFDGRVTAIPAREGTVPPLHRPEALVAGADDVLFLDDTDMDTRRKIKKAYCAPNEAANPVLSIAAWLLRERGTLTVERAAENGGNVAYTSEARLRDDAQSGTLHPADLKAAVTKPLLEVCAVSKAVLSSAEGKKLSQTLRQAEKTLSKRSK
The test can be described thus: Trypanosoma cruzi tyrosyl tRNA synthetase (TcYRS) _High Tyrosine SOP. Also: in the data most compounds retested in dose-response had high values. It counts as functional. As to conditions: 30 µM.

Test [8] has as its target T4, Tyrosyl-tRNA synthetase, putative (Trypanosoma cruzi (strain CL Brener)). The test can be described thus: Trypanosoma cruzi tyrosyl tRNA synthetase (TcYRS) SOP. It is filed as functional. As to conditions: 30 µM.
Test [9] deals with Chromo domain-containing protein 1 (Saccharomyces cerevisiae (strain ATCC 204508 / S288c) (Baker's yeast)) (UniProt P32657). The test can be described thus: ScCHD-1 Enzyme Inhibition Assay. Also: in the data most compounds retested in dose-response had high values. It counts as functional. The settings on record: 30 µM.
Chain of Chromo domain-containing protein 1 (Saccharomyces cerevisiae (strain ATCC 204508 / S288c) (Baker's yeast)) (P32657 whole entry, the tested form may be a part): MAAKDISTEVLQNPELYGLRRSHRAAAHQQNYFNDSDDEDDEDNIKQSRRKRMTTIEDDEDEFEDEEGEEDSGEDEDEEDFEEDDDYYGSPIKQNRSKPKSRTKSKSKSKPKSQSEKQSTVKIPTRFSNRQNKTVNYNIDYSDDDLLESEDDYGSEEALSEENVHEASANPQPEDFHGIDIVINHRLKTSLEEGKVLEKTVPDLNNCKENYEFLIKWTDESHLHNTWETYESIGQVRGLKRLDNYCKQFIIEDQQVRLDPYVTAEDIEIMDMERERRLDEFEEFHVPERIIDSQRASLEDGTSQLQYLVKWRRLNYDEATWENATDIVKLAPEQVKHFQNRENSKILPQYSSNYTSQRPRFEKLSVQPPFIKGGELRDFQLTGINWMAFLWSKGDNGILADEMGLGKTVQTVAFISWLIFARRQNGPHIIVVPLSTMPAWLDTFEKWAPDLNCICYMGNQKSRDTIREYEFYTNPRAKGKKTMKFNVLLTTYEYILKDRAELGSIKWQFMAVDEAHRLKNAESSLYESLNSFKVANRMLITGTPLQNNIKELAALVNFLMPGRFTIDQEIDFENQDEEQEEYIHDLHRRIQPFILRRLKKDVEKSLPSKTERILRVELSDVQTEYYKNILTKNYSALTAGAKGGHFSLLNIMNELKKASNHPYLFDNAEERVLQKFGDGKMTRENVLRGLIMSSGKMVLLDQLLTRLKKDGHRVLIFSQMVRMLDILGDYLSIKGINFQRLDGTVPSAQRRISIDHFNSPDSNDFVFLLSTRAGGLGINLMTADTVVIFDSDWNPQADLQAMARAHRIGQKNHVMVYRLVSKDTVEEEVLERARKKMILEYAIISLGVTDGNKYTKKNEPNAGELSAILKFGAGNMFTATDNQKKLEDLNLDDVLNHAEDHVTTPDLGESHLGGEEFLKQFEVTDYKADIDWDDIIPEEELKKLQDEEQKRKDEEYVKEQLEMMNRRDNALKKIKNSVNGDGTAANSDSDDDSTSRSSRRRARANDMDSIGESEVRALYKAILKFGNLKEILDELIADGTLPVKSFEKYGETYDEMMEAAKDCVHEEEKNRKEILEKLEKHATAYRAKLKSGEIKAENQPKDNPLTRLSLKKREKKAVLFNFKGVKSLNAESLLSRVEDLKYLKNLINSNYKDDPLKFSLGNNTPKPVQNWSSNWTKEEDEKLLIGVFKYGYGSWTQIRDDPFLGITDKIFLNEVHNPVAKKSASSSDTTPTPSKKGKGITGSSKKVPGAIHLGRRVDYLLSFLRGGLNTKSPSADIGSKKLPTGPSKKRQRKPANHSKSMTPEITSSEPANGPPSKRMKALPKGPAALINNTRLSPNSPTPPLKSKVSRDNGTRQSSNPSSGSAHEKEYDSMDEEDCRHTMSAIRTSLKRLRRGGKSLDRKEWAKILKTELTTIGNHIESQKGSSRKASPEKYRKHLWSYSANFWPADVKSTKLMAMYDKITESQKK

Chain of Sialic acid-binding Ig-like lectin 9 (Homo sapiens) (Q9Y336 whole entry): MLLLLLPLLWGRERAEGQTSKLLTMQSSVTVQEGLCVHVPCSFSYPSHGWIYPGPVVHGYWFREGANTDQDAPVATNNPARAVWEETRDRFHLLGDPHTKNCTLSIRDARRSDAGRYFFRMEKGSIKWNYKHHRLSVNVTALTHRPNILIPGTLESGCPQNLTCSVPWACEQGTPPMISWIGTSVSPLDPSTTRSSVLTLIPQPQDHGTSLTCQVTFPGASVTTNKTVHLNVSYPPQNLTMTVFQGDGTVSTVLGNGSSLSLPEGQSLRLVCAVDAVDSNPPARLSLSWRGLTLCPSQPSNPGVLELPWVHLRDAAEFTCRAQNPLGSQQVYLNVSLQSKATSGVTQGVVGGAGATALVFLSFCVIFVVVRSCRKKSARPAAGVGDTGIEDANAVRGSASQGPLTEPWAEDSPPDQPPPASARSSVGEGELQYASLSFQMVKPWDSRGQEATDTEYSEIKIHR
Chain of Protein translocase subunit SecA (Escherichia coli (strain K12)) (P10408 whole entry): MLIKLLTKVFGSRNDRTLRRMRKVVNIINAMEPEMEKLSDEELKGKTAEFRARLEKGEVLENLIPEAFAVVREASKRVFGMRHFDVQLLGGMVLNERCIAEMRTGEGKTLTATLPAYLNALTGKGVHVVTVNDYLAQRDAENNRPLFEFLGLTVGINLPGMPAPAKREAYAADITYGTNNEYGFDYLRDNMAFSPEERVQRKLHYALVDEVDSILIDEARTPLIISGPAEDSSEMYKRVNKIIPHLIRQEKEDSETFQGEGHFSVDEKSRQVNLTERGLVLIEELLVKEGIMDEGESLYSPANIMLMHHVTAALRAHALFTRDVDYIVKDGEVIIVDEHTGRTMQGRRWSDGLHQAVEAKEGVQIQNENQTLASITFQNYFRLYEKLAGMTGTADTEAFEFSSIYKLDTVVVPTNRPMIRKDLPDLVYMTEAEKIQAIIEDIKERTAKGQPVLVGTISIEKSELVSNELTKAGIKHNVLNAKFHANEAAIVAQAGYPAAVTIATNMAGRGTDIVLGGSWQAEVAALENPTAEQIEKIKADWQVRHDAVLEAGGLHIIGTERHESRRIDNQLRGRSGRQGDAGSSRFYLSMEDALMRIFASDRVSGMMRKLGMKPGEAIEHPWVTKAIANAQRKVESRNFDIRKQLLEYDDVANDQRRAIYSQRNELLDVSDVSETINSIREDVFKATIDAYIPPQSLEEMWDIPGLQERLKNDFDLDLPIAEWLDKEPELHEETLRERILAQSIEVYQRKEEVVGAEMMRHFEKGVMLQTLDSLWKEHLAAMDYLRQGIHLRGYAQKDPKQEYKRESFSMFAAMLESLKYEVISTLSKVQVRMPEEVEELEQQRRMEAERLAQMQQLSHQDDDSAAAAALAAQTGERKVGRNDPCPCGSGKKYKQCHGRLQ

With `CC(O)CN1CCN(C(=O)c2cn(-c3ccccc3Cl)nn2)CC1` (stereo unspecified), the Percent Effect in test [1] is -1.74%; in test [2], 10.8%; in [3] it was -3.04%; in [4] it was 16.5%; with Trypanosoma cruzi, 2.44%; in [5], 5.71%. Further, the Percent Effect was 4.21% in test [6]; -2.08% in the test listed under Homo sapiens; 3.23% in test [7]; 13.6% in [8]; -4.02% in test [9].

Turning to `CC(C(=O)NCCN1CCCCCC1)n1cncn1` (stereo unspecified), the Percent Effect was -5.19% in [1]; 13.2% in test [2]; -5.03% in test [3]; 2.07% in [4]; 4.76% in the test on Trypanosoma cruzi; 1.8% in test [5]. Also, the Percent Effect in test [6] was 3.98%; in the test listed under Homo sapiens, -5.88%; in test [7], 4.43%; in test [8], 13.6%; in test [9] it was -5.88%.

In the case of `Cc1ccc(F)c(-n2nnc(C(=O)O)c2-c2ccncc2)c1`, the Percent Effect in test [1] was -0.715%; in test [2], 13.2%; in test [3], 2.72%; in test [4], -1.83%; with Trypanosoma cruzi, -3.8%; in test [5], -2.37%. In addition, the Percent Effect in test [6] is 22.7%; in the test listed under Homo sapiens, -8.42%; in test [7] it was 3.19%; in [8], 10.4%; in test [9], -1.85%.

As to `CN1CCc2onc(CNc3ncccn3)c2C1`, the Percent Effect was -7.63% in [1]; 2.67% in test [2]; 0.141% in test [3]; -6.27% in test [4]; -7.53% in the test with Trypanosoma cruzi; -53.9% in [5]. Besides, the Percent Effect in test [6] is 3.25%; in the test listed under Homo sapiens it was 3.62%; in [7], 0%; in test [8], 5%; in test [9], -6.01%.

Turning to `CCN1CCC(NC(=O)CN2CCCC2Cn2cncn2)CC1` (stereo unspecified), the Percent Effect is -0.772% in [1]; 6.33% in test [2]; -1.15% in test [3]; -1.21% in [4]; -5.64% in the test with Trypanosoma cruzi; 0.645% in test [5]. The Percent Effect was 8.92% in test [6]; 4.26% in the test listed under Homo sapiens; 3.12% in test [7]; 2.53% in [8]; -22.4% in [9].

With `COc1ccc(CN2C[C@H]3CN(c4ccsc4)C(=O)[C@H]3C2)cc1`, the Percent Effect is -1.53% in [1]; 0% in [2]; 6.82% in test [3]; -0.914% in [4]; -3.23% in the test on Trypanosoma cruzi; 0.955% in test [5]. Further, the Percent Effect in [6] is 19%; in the test filed under Homo sapiens, 14.6%; in test [7] it was 2.16%; in test [8] it was 10.3%; in test [9], -1.59%.

With `Cc1ncsc1C(=O)NC1CCN(CCC(N)=O)CC1`, the Percent Effect is -5.32% in test [1]; 15.6% in test [2]; -3% in [3]; 11% in test [4]; -2.62% in the test with Trypanosoma cruzi; 0.356% in test [5]. The Percent Effect in test [6] is 4.56%; in the test filed under Homo sapiens, 4.69%; in [7], 4.85%; in [8], 9.76%; in test [9], -1.54%.

`Cn1ncc2c(N3CCN(C(N)=O)CC3)nc(C3CCCC3)nc21`: the Percent Effect is -1.31% in test [1]; 1.39% in test [2]; 27.7% in test [3]; -4.81% in [4]; -7.29% in the test with Trypanosoma cruzi; 0.883% in test [5]. The Percent Effect was 18.4% in test [6]; 25.9% in the test listed under Homo sapiens; 1.05% in [7]; -7.69% in test [8]; -4.35% in [9].

Consider `CSc1ccc(-c2nc(CN3CCC(NC(C)=O)C3)c(C)o2)cc1` (stereo unspecified), for which the Percent Effect in [1] was -6.31%; in [2], -5.41%; in [3], 0.887%; in test [4], -0.709%; in the test with Trypanosoma cruzi, -4.25%; in test [5] it was -3.33%. The Percent Effect was 2.93% in test [6]; 18.4% in the test listed under Homo sapiens; 4.76% in test [7]; 7.32% in test [8]; -1.88% in test [9].

Turning to `CN(CCC#N)C(=O)CN1CCCC1c1ccsc1` (stereo unspecified), the Percent Effect in [1] was -7.51%; in test [2], 0%; in test [3], -7.58%; in test [4], 1.78%; in the test on Trypanosoma cruzi it was -3.62%; in [5], 0.924%. For the same molecule, the Percent Effect in test [6] was -1.26%; in the test listed under Homo sapiens, 11.9%; in test [7] it was -2.97%; in [8], -1.22%; in [9], 7.91%.

On to `Cc1ccc(C(=O)NC2CCN(C(=O)Nc3ccccn3)CC2)o1`, for which the Percent Effect in [1] was -3.11%; in [2], 10.4%; in test [3] it was -3.63%; in test [4], -17.5%; in the test with Trypanosoma cruzi it was -7.15%; in [5], -2.32%. Moreover, the Percent Effect in test [6] is 6.71%; in the test listed under Homo sapiens, 9.29%; in test [7] it was 2.86%; in test [8], 14.1%; in [9] it was -18.9%.
